# Screens (PubChem BioAssay)
# KCNH2 3.1 block: inhibitors of human KCNH2 3.1 potassium channel isoform; U2OS KCNH2 3.1, thallium flux FluxOr; stronger effect = lower value; activity change, % (tested at about 1.8 µM); 0.95% of 340,000 active;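 active means maximum activity change below -70%; inconclusive means maximum activity change from -70% to -50%; inactive means maximum activity change above -50%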;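 further: thallium influx rate constant from kinetic fluorescence after stimulation buffer; on the % scale 0 is the no-effect control and ±100 the full control effect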
#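 Steps: virus added to U2OS suspension (4 h, RT, dark); medium with 10% FBS added, cells plated, 37 C overnight; FluxOr/Red40 loading buffer 45 min RT; stimulation buffer, 2 min kinetic read; rate constant normalized.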
# GLS inhibitor: blocks human kidney-isoform glutaminase activity; 0.21% of 410,000 active; Potency, µM (doses to about 45.5 µM), without a hit: at the highest dose activity change, negative = inhibition, actives largely listed as inhibitors; GLS enzymatic activity, qHTS titration; AID 624170; further: potency means the concentration at half of the fitted maximal effect; on the % scale 0 is the no-effect control and ±100 the full control effect
#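 Human kidney-isoform GLS in 45 mM KH2PO4 pH 8.2, 0.02% Tween-20, with compound, started with 1mM L-Glutamine (added stock). Glutamate oxidase/HRP/Amplex red coupled fluorescence read at start and after 30 min at RT.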
# KCNH2 WT inh: KCNH2 (human, wildtype) channel inhibition; activity change, % at 1.84 µM; 0.37% of 340,000 active; U2OS, BacMam KCNH2, thallium flux FluxOr; stronger effect = lower value; Q12809;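 active means maximum activity change below -70%; inconclusive means maximum activity change between -70% and -50%; inactive means maximum activity change above -50%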; further: on the % scale 0 is the no-effect control and ±100 the full control effect
#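 U2OS cells were transduced with wild-type KCNH2 virus (2.03 x 10^8 / mL) for 4 h at room temperature, then cultured overnight at 37 C. Thallium flux was read with FluxOr dye. Rate constants were normalized to DMSO controls.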
# GLP1R inv ag: GLP-1 receptor (human) inverse agonism; HEK293 GLP-1R CRE-luciferase, luminescence, 24 h; GLP-1R form is constitutively active; Potency, µM (doses to about 38.3 µM), for the others: at the highest dose activity change, negative = inhibition, usual class: inhibitors; 1.6% of 410,000 active; AID 624417; further: potency means the concentration at half of the fitted maximal effect; on the % scale 0 is the no-effect control and ±100 the full control effect; nearly all actives have a fitted effect of over 55% in size
# Target sequence (P43220 whole entry, looked up): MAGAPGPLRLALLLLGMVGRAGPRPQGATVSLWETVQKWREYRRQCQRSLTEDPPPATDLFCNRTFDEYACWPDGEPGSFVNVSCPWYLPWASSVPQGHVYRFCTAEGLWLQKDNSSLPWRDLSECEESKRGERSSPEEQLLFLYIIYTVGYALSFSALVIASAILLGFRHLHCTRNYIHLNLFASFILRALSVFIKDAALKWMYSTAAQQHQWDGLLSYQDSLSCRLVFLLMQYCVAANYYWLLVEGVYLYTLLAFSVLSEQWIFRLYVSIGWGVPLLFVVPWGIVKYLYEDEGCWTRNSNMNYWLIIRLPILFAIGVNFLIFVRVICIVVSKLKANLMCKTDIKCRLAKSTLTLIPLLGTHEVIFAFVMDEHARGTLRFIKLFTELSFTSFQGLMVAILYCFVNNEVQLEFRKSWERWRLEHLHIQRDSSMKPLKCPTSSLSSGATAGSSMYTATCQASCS
#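 Seeding at 200 cells/uL, 12 h culture, 24 hr compound treatment, then luciferase reagent and a luminescence read; cells are HEK293 stably expressing a constitutively active GLP-1R plus cAMP-responsive luciferase.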
# HEK293 tox: cytotoxicity counter-screen for GLP-1 receptor inverse agonists. HEK293 cAMP-luciferase reporter cells, luminescence, 24 h. 0.13% of 410,000 active. Potency, µM (doses to about 38.3 µM), without a hit: at the highest dose activity change, negative = inhibition, usual class: inhibitors;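 further: loss of luciferase light is scored as toxicity; potency means the concentration at half of the fitted maximal effect; on the % scale 0 is the no-effect control and ±100 the full control effect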
#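 Compound-treated cells are incubated 24 hr at 37 deg C under 5% CO2 after a 12 hour attachment period, then luciferase detection reagent is added and luminescence is measured following 12 min at room temperature; lowered signal indicates toxicity.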
# GLP-1R agonist: activates the human GLP-1 receptor | Potency, µM (series often up to 45.6 µM), for the others: top-dose activation, actives largely listed as activators | HEK293 GLP-1R CRE-luciferase, luminescence, 4-6 h; cells express a hypersensitive GLP-1R form | P43220 | 0.007% of 380,000 active; further: potency means the concentration at half of the fitted maximal effect; % of control where 0% means no effect
# The depositor's hits bear a star; i = inactive; ? = inconclusive; nt = not tested or not shown. Sampled rows, rich in hits. Any-hit rate of the full collection: about 2.8%. Unless noted, the call rests on the fitted dose curve; in most records, active means well fitted curve in the direction sought with a large enough effect; inconclusive means small, poorly fitted or top-dose-only effect, or another doubt; inactive means no such curve, though single readings can be large; an effect the other way counts as inactive or inconclusive.
SMILES,KCNH2 3.1 block,GLS inhibitor,KCNH2 WT inh,GLP1R inv ag,HEK293 tox,GLP-1R agonist
CCCCc1nn2c(=O)cc(COC(=O)c3ccccc3NC(=O)c3cccc(C)c3)nc2s1,nt,8%,nt,-6%,17%,nt
O=C(Oc1ccc(Cl)c2cccnc12)c1cccc([N+](=O)[O-])c1,-6,-1%,-1,5µM*,?,27%
Cc1ccc(OCc2cc(C(=O)N(C)C3CCCc4ccccc43)no2)cc1C (centres undefined),12,-1%,1,11µM*,5%,7%
CCCCNc1nc(Oc2ccc(=O)n(-c3ccccc3)n2)nc(N(CC)CC)n1,nt,0%,nt,4%,8%,nt
Cc1ccc(S(=O)(=O)Cc2ccc(C(=O)O)o2)cc1,16,13µM*,-2,1%,-10%,-3%
CN(C)c1ccc(-c2nc(-c3cc4cc(Cl)ccc4oc3=O)cs2)cc1,nt,1%,nt,9%,0%,nt
Cc1ccnc(NC(=O)CCC(=O)N(CC(=O)NC(C)(C)C)c2ccc(F)c(Cl)c2)c1,-87*,6%,-3,?,-2%,6%
CCCc1ccc(S(=O)(=O)N2CCN(C(C)C(=O)NCc3ccccc3)CC2)cc1 (centres undefined),-3,1%,25,?,-5%,-4%
CCCCOc1ccc(/C=N/Nc2cc(N3CCOCC3)nc(C)n2)cc1,-95*,4%,4,16%,4%,1%
CCOc1ccc(C(=O)Nc2cccc(-c3cc4ccccc4oc3=O)c2)cc1[N+](=O)[O-],-93*,7%,?,-17%,1%,-8%
CC1(C)CC2CC(C)(CN2C(=O)c2cc(-c3ccccc3)on2)C1 (centres undefined),-19,-2%,-11,2.8µM*,-3%,12%
COC(=O)c1cc(C(=O)N2CCN(c3cccc(C)c3C)CC2)cc([N+](=O)[O-])c1,13,5%,13,4µM*,?,11%
O=C1CN(C(=O)Nc2ccccc2Cl)C(c2ccccc2)c2c(sc3c2CCCC3)N1 (centres undefined),nt,1%,nt,6%,3%,nt
Cc1cccc(Nc2n[nH]c(=S)s2)c1C,-18,104%,-10,3%,0%,-1%
NNc1ncnc2c1cnn2-c1ccccc1,0,24%,-11,10µM*,?,13%
O=C(CCCNC(=O)/C(=C\c1ccc(F)cc1)NC(=O)c1ccccc1)OCc1ccccc1,-41,0%,-20,?,-9%,-5%
O=C(NCc1ccccc1)C1CCN(S(=O)(=O)Cc2ccccc2)CC1,nt,7%,nt,-11%,0%,nt
CC(C)Cc1ccc(CN2CCC(n3nccc3NC(=O)C3CCCC3)CC2)cc1,-103*,6%,-73*,?,-27%,22%
CCOc1ccc(C(=O)Nc2cccc(-c3nc4ccccc4[nH]3)c2C)cc1[N+](=O)[O-],-78*,-1%,-6,?,-9%,0%
CCN(CC)CCn1c(=N)n(CC(=O)c2ccc(Br)s2)c2ccccc21,2,-22%,2,2.8µM*,?,20%
COc1ccc(Cl)cc1NC(=O)CN(C)S(=O)(=O)c1ccc2c(c1)CCCN2C(C)=O,nt,0%,nt,-2%,3%,nt
O=C(Nc1cnn(C23CC4CC(CC(C4)C2)C3)c1)c1cc(-c2ccccc2)on1,-75*,1%,-11,0%,-1%,-6%
CC1CCN(S(=O)(=O)c2ccc(C(=O)NC3CCS(=O)(=O)C3)cc2)CC1 (centres undefined),-79*,3%,-3,3%,-9%,2%
COc1cccc(O)c1CN1CCC(C(=O)Nc2ccc(-c3cccc(C)c3)cc2)CC1,-99*,6%,-42,?,?,5%
CN=C(Nc1ccc(Br)cc1)SC1CC(=O)N(c2ccc(OC)cc2)C1=O (centres undefined),-1,-4%,-10,11µM*,9%,12%
SMILES,KCNH2 3.1 block,GLS inhibitor,KCNH2 WT inh,GLP1R inv ag,HEK293 tox,GLP-1R agonist
CCOc1ccc(CN(C(=O)c2nc(SC)ncc2Cl)C2CCS(=O)(=O)C2)cc1 (centres undefined),nt,2%,nt,3%,6%,nt
COC(=O)c1cc2occc2n1Cc1nc(-c2cccc(Br)c2)oc1C,nt,-2%,nt,12%,-9%,nt
O=C(Nc1ccc2c(c1)OCCO2)c1cc2sccc2n1Cc1ccc(F)cc1,9,-9%,-1,5.6µM*,-8%,-11%
Cc1noc(C)c1CSCC(=O)N1CCN(c2ccc([N+](=O)[O-])cc2)CC1,-73*,-8%,27,-1%,-28%,-4%
O=C(CNCc1cccc(Cl)c1)N1CCc2ccccc2C1,-7,-1%,0,-29%,4%,0%
O=C(CSc1nc(=O)n(Cc2ccco2)c2c1CCC2)Nc1ccccc1C(F)(F)F,nt,1%,nt,-24%,-1%,nt
COc1ccc(C2/C=C\CN(C(=O)Nc3ccc(C(F)(F)F)cc3)CC(=O)N2Cc2ccc(F)cc2)cc1 (centres undefined),-5,5%,-9,11µM*,-19%,-3%
Cc1ccccc1SCC(=O)NCC1(N2CCCCC2)CCCCC1,-8,14%,3,-28%,2%,0%
CCOC(=O)C1(CCOc2ccccc2)CCN(Cc2cccn2-c2cccnc2)CC1,2,-1%,33,?,-5%,22%
CCCN(C(=O)c1coc(=O)c2ccccc12)c1ccccc1C,nt,0%,nt,?,-8%,-1%
O=C(NC1CC2CCCC(C1)N2S(=O)(=O)c1ccccc1)c1ccccc1 (centres undefined),-4,-3%,18,?,-20%,-22%
COc1cc2cc(CCCOC(=O)c3ccc(C(F)(F)F)cc3)oc(=O)c2cc1OC,1,2%,-22,17%,-6%,-4%
CC(C)(CO)NCC(O)COc1ccc2c(c1)CCC2 (centres undefined),2,-3%,14,?,-4%,-6%
COc1ccc(C)cc1S(=O)(=O)N1CCC(C(=O)NCCC2=CCCCC2)CC1,0,-1%,-6,-20%,-13%,6%
COC(=O)CN1C(=O)CSc2ccc(S(=O)(=O)Nc3ccc(F)c(Cl)c3)cc21,nt,-4%,nt,-16%,2%,nt
CC(C)(C)c1ccc(CN(Cc2ccccc2)C(c2ccccn2)c2nnnn2C(C)(C)C)cc1 (centres undefined),-23,-20%,-4,3.2µM*,15%,-11%
Cc1cc(S(=O)(=O)Nc2cccnc2)c(C)s1,-72*,10%,3,5%,9%,-4%
CCOc1ccccc1NC(=O)C(C)Sc1nc2c(c(=O)[nH]1)CCCC2 (centres undefined),nt,7%,nt,-3%,3%,nt
O=C(CSc1c2c(nc3cc(Cl)ccc13)CCCC2)N1CCN(c2ccccc2F)CC1,nt,1%,nt,?,-10%,nt
CCN1CCN(c2ncc3c(n2)CCN(Cc2cc(Br)cs2)C3)CC1,nt,5%,nt,4.5µM*,12%,nt
